The results in this text go back to article PMC4336329 (PLoS ONE, 2015).

The structures appear in SMILES notation. Among all 310,000 compounds or so, about 14,000 (4.5%) showed an effect of 50% or more. The effect is printed as a negative number. Shown is part of a subset that was picked to be rich in strong results.
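Further: peak tail current of the secondary pulse compared with the same well before compound.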

For the assay, the target named is human ether-à-go-go-related gene (hERG) potassium channel (human, UniProt Q12809). The assay is described as follows: primary screen, population patch clamp on CHO cells stably expressing hERG; higher = less effect of the substance.
human ether-à-go-go-related gene (hERG) potassium channel, sequence (Q12809 whole entry, looked up): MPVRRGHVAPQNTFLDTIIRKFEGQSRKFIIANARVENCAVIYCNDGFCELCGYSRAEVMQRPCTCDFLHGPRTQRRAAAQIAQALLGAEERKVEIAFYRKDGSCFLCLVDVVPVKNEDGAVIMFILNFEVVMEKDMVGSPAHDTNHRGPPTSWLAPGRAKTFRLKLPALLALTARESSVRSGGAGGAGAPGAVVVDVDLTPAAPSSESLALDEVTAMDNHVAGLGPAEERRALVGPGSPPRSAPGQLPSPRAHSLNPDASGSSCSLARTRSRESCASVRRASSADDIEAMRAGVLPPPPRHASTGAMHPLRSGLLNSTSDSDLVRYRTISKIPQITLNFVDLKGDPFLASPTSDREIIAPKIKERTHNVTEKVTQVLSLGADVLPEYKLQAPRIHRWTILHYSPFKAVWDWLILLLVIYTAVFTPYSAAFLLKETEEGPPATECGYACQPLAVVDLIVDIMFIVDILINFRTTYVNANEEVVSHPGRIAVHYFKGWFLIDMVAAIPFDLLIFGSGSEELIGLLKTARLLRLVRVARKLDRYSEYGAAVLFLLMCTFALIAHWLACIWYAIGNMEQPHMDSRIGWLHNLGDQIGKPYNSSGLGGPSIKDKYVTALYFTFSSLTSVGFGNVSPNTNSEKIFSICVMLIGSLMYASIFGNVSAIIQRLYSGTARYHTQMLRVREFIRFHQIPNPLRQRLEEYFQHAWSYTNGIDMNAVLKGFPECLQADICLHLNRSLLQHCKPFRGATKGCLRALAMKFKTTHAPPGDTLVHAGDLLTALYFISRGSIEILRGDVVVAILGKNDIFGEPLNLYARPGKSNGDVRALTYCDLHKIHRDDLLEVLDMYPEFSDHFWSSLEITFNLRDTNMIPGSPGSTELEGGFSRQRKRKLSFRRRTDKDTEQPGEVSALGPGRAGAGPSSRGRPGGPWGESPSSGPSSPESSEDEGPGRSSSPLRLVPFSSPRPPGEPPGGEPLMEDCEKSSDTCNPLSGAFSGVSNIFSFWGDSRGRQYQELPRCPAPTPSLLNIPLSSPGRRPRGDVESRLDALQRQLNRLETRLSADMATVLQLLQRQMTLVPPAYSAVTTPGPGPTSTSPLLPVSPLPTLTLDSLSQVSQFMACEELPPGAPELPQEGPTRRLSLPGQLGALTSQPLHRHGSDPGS
`COc1cc2c(cc1OC)C1(CCCC1)CNC2c1ccc([N+](=O)[O-])cc1.Cl` (stereo not drawn): the “hERG current change (%, negative = inhibition) at 10uM” value was -50%.

For the molecule `CCC(C)(C)n1c(=O)[nH]c2c(c1=O)CCC2`, the “hERG current change (%, negative = inhibition) at 10uM” value was found to be 6.59%.

Consider `COC(=O)NNC(=O)c1ccccc1C`, for which the “hERG current change (%, negative = inhibition) at 10uM” value was -11.7%. Regarding `Cc1sc2nc(C)n(/N=C/c3ccccc3O)c(=O)c2c1C`, the “hERG current change (%, negative = inhibition) at 10uM” value is recorded as -7.37%. Next, `COc1ccc(CCNC(=O)COC(=O)c2cc(=O)c3ccccc3o2)cc1`: -1.09%; `CC(C)n1c(SCC(=O)Nc2ccccc2N2CCCCC2)nc2c1c(=O)n(C)c(=O)n2C`: -36.7%; `CC(=O)Nc1ccc(S(=O)(=O)N2CCN(c3ncccn3)CC2)cc1`: 6.13%. Next, `CCCCn1c(-c2cccc(C)c2)nc2cc3[nH]c(=O)c(C(C)C)nc3cc21`: 0.235%; `Cc1c(C(=O)Nc2ccc3oc(-c4cccnc4)nc3c2)oc2ccccc12`: -16.8%; `CC(=O)Nc1ccc(S(=O)(=O)N2CCC(N3CCCC3)CC2)cc1`: 13.2%. Next, `O=S(=O)(c1cccc(-c2nc3ccccc3s2)c1)N1CCOCC1`: -7.39%. As to `Cc1cc2cc(OCc3ccccc3)ccc2n1C`, the “hERG current change (%, negative = inhibition) at 10uM” value is given as 18%. As for `COc1ccc(CNC(=O)c2ccccc2SCC(=O)NCc2ccco2)cc1`, the figure is -31.3%; as for `COc1cc(-c2noc(C)c2C#Cc2nccn2C)cc(OC)c1OC`, -53.4%. In the case of `CC1CCCC(C)N1C(=O)CSc1nnnn1Cc1ccccc1` (stereo not drawn), the “hERG current change (%, negative = inhibition) at 10uM” value was -3.54%. In the case of `CC(C)(C)c1ccc(NC(=O)N2CCN(c3ccc([N+](=O)[O-])cn3)CC2)cc1`, the “hERG current change (%, negative = inhibition) at 10uM” value was -9.81%. As for `Cc1nn(CCC(=O)Nc2cccc(C#N)c2)c(C)c1S(=O)(=O)N1CCCCC1`, the “hERG current change (%, negative = inhibition) at 10uM” value is recorded as -1.67%. Next, `OCCC1CN(Cc2cnc(-c3cccc4ccccc34)nc2)CCN1C1CCCCC1` (stereo not drawn): -13.2%; `CC(C)[N+]12CCC(CC1)C(C(O)(c1ccccc1)c1ccccc1)C2.[I-]` (stereo not drawn): 16.9%; `CCOC(=O)C1CCN(S(=O)(=O)c2cccc(-c3cn4cccc(C)c4n3)c2)CC1`: -21.3%.

In the case of `COc1ccc(S(=O)(=O)N2CCCC2)cc1C(=O)O`, the “hERG current change (%, negative = inhibition) at 10uM” value is 30.4%. As for `CCC1(CCCC(=O)c2ccc(F)cc2)C(=O)NC(=S)NC1=O`, the figure is -3.66%; as for `Cc1ccc(CN2CCN(Cc3cccc(C)n3)CC2CCO)cc1` (stereo not drawn), -40.2%; as for `O=C(CSc1ccc(Cl)cc1)N1CCC(c2nc3ccccc3s2)CC1`, -59.7%. Next, `C/C(=N\NC(=O)c1ccco1)c1ccc(NC(=O)c2cccs2)cc1`: 5.09%; `CCOC(=O)C1CCCN(Cc2ccc(OC)cc2OC)C1` (stereo not drawn): -52.7%. Next, `Cc1csc(NC(=O)CCc2c(C)nc3cc(-c4ccc(Cl)cc4)nn3c2C)n1`: -2.4%. Take `COc1ccc(N=Cc2c(O)n(Cc3ccccc3)c(=S)[nH]c2=O)c(OC)c1`: the “hERG current change (%, negative = inhibition) at 10uM” value is -1.29%. As for `COc1ccc(NC(=S)NN2C(C)CCCC2C)cc1` (stereo not drawn), the figure is 16.6%; as for `COc1cccc(-c2ccc(NC(=O)C3CCCN(Cc4cnc(C)n4C)C3)cc2)c1` (stereo not drawn), -74.3%. Regarding `Cc1cccc(NC(=O)c2sc3ncn(CC(=O)N4CCN(c5ccccn5)CC4)c(=O)c3c2C)c1`, the “hERG current change (%, negative = inhibition) at 10uM” value is reported as -61.4%. With `Cc1cc(C)n2nc(CC(=O)NC3CCCCCCC3)nc2n1`, the “hERG current change (%, negative = inhibition) at 10uM” value is recorded as -70.9%.

As to `CCC(O)C1CCN(Cc2cn(-c3ccc(OC)cc3)nc2-c2cccc(F)c2)CC1` (stereo not drawn), the “hERG current change (%, negative = inhibition) at 10uM” value is -75.3%. As for `COc1ccc(N(CC(=O)NC2CCCC2)C(=O)c2ccc(C)s2)cc1OC`, the figure is 15.8%; as for `CC(=O)OCn1ncc(N2CCOCC2)c(Br)c1=O`, 16.5%. Next, `O=C(CNC(=O)c1cccc(Br)c1)NCCc1nc2ccccc2[nH]1`: 5.59%; `Cc1ccc(NC(=O)/C(=C\c2cccc([N+](=O)[O-])c2)NC(=O)c2cccs2)cc1`: -1.85%; `CNCCc1ccccn1.Cl`: 7.88%. Next, `O=C(Nc1ccc2c(c1)CCC2)c1cnc(Cl)c(Cl)c1`: 0.674%. For the molecule `CC(C)Sc1cc(N2CCOCC2)nc(-c2ccccc2)n1`, the “hERG current change (%, negative = inhibition) at 10uM” value came to 2.76%. As for `CCn1nnnc1NCc1ccc(N2CCCC2)cc1`, the “hERG current change (%, negative = inhibition) at 10uM” value is given as 3.6%. With `CC1CCN(CCCNC(=O)C2CCCN(c3ncnc4c3nc3n4CCCCC3)C2)CC1` (stereo not drawn), the “hERG current change (%, negative = inhibition) at 10uM” value is on record as -3.75%. Take `CN1CCN(c2ccc(S(=O)(=O)N3CCCCC3)cc2NC(=O)c2ccc(C#N)cc2)CC1`: the “hERG current change (%, negative = inhibition) at 10uM” value is -41.7%.

In the case of `COc1cc(/C=C/C(=O)OCC(=O)NCc2ccco2)ccc1O`, the “hERG current change (%, negative = inhibition) at 10uM” value stood at 3.65%. Next, `CCN(CC)CCN(C(=O)CCOc1ccccc1)c1nc2ccc(F)cc2s1.Cl`: -8.61%. As for `O=C(N/N=C/c1ccc[nH]1)c1ccc(O)cc1`, the figure is 19.6%. Regarding `CCCCC[C@H]1CN(Cc2ccccc2)C(=O)[C@@H]1CC(=O)NCc1ccc(OC)cc1`, the “hERG current change (%, negative = inhibition) at 10uM” value is recorded as -56.4%.

For `COc1cccc(CC2(CO)CCCN(Cc3nc(-c4cccs4)oc3C)C2)c1` (stereo not drawn), the “hERG current change (%, negative = inhibition) at 10uM” value is on record as -64.5%. For the molecule `CCc1nc(N2CCN(C(=O)c3ccccc3)CC2)c(C#N)c2c1COC(C)(C)C2`, the “hERG current change (%, negative = inhibition) at 10uM” value is -46.5%. As for `Cc1cccc2sc(N(CCCN(C)C)C(=O)CCS(=O)(=O)c3ccccc3)nc12`, the figure is -35%; as for `COc1ccc(-n2c(=O)c3c4c(sc3n(CC(=O)NCc3ccco3)c2=O)CCC4)c(OC)c1`, -4.75%. Next, `O=C(CCC(=O)OCc1ccc(Br)cc1)Nc1ccccc1`: 8.45%; `O=C(COc1ccccc1)N(Cc1cc2ccccc2[nH]c1=O)CC1CCCO1` (stereo not drawn): -1.24%. As for `C(=N\N1CCN(C2c3ccccc3-c3ccccc32)CC1)/c1cccnc1`, the figure is 2.63%; as for `CC(=O)N1CCN(C(=O)CSc2cc(C)c(Br)cc2C)CC1`, 3.18%. As to `N#Cc1cc([N+](=O)[O-])ccc1NCCc1ccccn1`, the “hERG current change (%, negative = inhibition) at 10uM” value is -18.4%. As for `COc1ccc(N2CCN(C(=S)NCCc3ccccc3)CC2)cc1`, the “hERG current change (%, negative = inhibition) at 10uM” value is recorded as -5.71%. As for `O=C(c1cccs1)N1CCCC(N2CCN(c3ccc(F)cc3)CC2)C1` (stereo not drawn), the figure is -65.7%; as for `O=C(COc1coc(CN2CCN(c3ccc(F)cc3)CC2)cc1=O)NC1CCCC1`, -53.1%.

As to `COCCN1CCN(c2c(C)c(C)nc3cc(-c4cccc(OC)c4)nn23)CC1`, the “hERG current change (%, negative = inhibition) at 10uM” value is -15.6%.

Turning to `CC(C)(C)c1ccc(-c2cc(C(=O)NNC(=O)Nc3ccccc3)c3ccccc3n2)cc1`, the “hERG current change (%, negative = inhibition) at 10uM” value amounted to 13.6%. Next, `CC(NS(=O)(=O)c1ccc(CCC(=O)NCc2cccnc2)cc1)c1ccccc1` (stereo not drawn): -1.35%; `COCCCn1c(SCC(=O)Nc2ccc(C(C)=O)cc2)nc2ccccc2c1=O`: -51.5%.
